{"source": "PubChem BioAssay (NCATS)", "key": {"[1]": {"assay": "qHTS for Inhibitors of the Functional Ribonucleoprotein Complex (vRNP) of Lymphocytic Choriomeningitis Arenaviruses (LCMV): Viability assay - alamar blue signal for LCMV Primary Screen (AID 1347085; calls by dose curve; tested in HEK293 reporter line; note: nearly all actives have a fitted effect of over 80% in size; note: potency is the fitted concentration of half-maximal effect)"}, "[2]": {"molecular_target": "Nucleoprotein (Lymphocytic choriomeningitis virus (strain Armstrong)) (UniProt P09992)", "sequence (P09992 whole entry, looked up)": "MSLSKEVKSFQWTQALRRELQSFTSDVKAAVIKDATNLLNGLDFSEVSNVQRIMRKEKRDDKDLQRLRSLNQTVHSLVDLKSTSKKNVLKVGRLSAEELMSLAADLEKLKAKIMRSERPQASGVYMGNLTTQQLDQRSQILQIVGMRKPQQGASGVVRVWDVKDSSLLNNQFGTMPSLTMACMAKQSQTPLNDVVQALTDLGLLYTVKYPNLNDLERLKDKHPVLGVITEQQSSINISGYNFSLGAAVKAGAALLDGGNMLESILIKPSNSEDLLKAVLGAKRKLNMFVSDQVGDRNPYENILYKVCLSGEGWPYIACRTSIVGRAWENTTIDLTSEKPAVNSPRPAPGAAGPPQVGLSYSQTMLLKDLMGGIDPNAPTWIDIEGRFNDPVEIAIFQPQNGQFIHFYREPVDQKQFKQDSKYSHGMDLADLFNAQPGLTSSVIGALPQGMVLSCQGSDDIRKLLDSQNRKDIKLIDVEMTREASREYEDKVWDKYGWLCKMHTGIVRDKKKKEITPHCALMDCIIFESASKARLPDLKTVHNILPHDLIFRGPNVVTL", "assay": "qHTS for Inhibitors of the Functional Ribonucleoprotein Complex (vRNP) of Lymphocytic Choriomeningitis Arenaviruses (LCMV): LCMV Primary Screen - GLuc reporter signal (AID 1347086; calls by dose curve; note: nearly all actives have a fitted effect of over 70% in size; note: potency is the fitted concentration of half-maximal effect)"}, "[3]": {"assay": "qHTS Assay for Lipid Storage Modulators (AID 1519; calls by dose curve)", "conditions": "Drosophila S3 cells, BODIPY lipid droplet/cell ratio, laser cytometry, cells loaded with oleic acid", "procedure,_shortened": "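Cells seeded at 5,000 per well were treated with compounds over a concentration series and loaded with oleic acid (400 uM, as added). Lipid droplet fluorescence (488 nm excitation, 500-530 nm channel) was read by laser-scanning cytometry and normalized to 20 uM Triacsin C.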"}, "[4]": {"molecular_target": "Ubiquitin carboxyl-terminal hydrolase 1 (Homo sapiens) (UniProt O94782)", "sequence (O94782 whole entry, looked up)": "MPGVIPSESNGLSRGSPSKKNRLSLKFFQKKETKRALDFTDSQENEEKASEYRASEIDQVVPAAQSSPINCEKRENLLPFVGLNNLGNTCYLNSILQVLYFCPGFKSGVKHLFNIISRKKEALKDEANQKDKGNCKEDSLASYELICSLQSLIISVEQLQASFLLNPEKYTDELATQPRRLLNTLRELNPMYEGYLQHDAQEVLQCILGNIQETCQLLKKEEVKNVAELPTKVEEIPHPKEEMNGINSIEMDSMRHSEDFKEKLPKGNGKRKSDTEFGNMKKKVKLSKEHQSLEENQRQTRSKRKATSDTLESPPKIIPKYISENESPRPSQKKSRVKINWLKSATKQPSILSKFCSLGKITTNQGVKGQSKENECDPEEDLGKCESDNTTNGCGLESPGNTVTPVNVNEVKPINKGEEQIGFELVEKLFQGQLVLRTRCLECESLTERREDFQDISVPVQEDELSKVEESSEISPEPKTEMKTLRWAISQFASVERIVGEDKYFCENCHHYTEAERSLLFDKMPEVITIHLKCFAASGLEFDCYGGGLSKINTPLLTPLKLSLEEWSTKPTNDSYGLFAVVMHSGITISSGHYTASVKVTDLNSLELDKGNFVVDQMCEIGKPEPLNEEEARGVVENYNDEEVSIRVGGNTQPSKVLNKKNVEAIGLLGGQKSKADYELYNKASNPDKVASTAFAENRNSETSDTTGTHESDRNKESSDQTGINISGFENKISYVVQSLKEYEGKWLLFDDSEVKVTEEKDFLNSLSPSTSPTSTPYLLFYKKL", "assay": "Inhibitors of USP1/UAF1: Pilot qHTS (AID 504865);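 note: rhodamine fluorescence freed from ubiquitin-rhodamine substrate followed over time; top concentration of the series differs between compounds; nearly all actives have a fitted effect of over 35% in size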", "procedure,_shortened": "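Kinetic fluorescence assay: 1nM USP1/UAF1, 15 min compound preincubation, then 150nM Ub-Rho; 480/540 nm.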"}, "Furin (Homo sapiens)": {"molecular_target": "Furin (Homo sapiens) (UniProt P09958)", "sequence (P09958 whole entry, looked up)": "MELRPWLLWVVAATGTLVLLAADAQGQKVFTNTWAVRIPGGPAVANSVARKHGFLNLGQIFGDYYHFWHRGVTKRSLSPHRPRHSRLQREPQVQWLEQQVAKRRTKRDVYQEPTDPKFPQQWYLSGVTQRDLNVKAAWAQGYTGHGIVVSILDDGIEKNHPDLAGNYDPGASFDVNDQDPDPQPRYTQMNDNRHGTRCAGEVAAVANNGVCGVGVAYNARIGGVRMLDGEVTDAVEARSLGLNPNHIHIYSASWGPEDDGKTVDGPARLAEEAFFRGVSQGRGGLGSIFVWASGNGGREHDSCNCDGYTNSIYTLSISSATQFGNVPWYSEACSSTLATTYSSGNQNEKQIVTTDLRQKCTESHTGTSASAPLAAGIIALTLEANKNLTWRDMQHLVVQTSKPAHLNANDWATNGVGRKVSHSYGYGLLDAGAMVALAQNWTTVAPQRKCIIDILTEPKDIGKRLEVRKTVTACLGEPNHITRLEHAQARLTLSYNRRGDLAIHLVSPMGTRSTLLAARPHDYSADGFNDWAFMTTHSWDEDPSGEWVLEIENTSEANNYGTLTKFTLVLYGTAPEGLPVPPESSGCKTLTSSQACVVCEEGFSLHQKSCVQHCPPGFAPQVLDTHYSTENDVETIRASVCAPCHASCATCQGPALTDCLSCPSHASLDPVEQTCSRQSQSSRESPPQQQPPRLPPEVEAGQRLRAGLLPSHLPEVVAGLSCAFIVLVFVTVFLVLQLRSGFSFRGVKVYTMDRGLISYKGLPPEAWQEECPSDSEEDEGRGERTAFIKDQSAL", "assay": "Furin counterscreen qHTS for Zika virus inhibitors (AID 1347149); note: nearly all actives have a fitted effect of over 70% in size; note: potency is the fitted concentration of half-maximal effect; for activity change, negative = inhibition: top concentration of the series differs between compounds", "procedure,_shortened": "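Counterscreen measures cleavage of 2 microM BOC-RVRR-AMC, below its ~15 microM Km, by 5 nM full-length human furin at pH 7.0 after a 15-min compound preincubation. Inhibition derives from the 15-min fluorescence increase at 37C.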"}, "[5]": {"assay": "Vero cells viability qHTS for Zika virus inhibitors (AID 1347167)", "procedure,_shortened": "(§1)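 To flag cytotoxic protease inhibitors, viability is measured by ATP-dependent luminescence (CellTiter Glo) after cells attached overnight receive compound for 24 to 48 hours in DMEM with 4% FBS.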"}, "[6]": {"assay": "Tertiary RLuc qRT-PCR qHTS assay for Zika virus inhibitors (AID 1347169)", "procedure,_shortened": "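Orthogonal cell-based infection assay using recombinant ZIKV-RLuc (Cambodian) in Vero cells; compound added prior to virus at MOI 1-2. Incubation lasts 48-72 hrs at 37 degrees C before live-cell Renilla substrate is added and luminescence measured.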"}, "[7]": {"molecular_target": "Cytochrome P450 1A2 (Homo sapiens) (UniProt P05177)", "sequence (P05177 whole entry, looked up)": "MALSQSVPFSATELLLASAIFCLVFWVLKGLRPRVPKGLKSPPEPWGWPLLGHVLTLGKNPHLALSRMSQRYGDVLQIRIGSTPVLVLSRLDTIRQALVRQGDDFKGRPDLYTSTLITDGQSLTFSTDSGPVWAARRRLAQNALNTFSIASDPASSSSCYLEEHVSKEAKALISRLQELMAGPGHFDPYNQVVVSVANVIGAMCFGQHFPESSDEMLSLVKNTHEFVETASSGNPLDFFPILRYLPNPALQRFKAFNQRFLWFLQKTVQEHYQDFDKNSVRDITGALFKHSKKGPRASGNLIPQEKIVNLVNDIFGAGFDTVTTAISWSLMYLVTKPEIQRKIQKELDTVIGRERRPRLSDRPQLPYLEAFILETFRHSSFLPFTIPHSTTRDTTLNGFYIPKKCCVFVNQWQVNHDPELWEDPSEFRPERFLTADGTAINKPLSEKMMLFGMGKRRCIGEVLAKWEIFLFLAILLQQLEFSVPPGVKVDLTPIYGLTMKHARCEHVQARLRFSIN", "assay": "p450-cyp1a2 (AID 410; calls by dose curve)", "procedure,_shortened": "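20nM CYP1A2, 100uM Luciferin-ME (=Km), 100mM KPO4; cpd 10 min RT; +NADPH regen, 60 min RT; stop/detect 20 min; luminescence. Normalized to furafylline 57 uM = full inhibition.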"}, "[8]": {"molecular_target": "Glucocorticoid receptor (Homo sapiens) (UniProt P04150)", "sequence (P04150 whole entry, looked up)": "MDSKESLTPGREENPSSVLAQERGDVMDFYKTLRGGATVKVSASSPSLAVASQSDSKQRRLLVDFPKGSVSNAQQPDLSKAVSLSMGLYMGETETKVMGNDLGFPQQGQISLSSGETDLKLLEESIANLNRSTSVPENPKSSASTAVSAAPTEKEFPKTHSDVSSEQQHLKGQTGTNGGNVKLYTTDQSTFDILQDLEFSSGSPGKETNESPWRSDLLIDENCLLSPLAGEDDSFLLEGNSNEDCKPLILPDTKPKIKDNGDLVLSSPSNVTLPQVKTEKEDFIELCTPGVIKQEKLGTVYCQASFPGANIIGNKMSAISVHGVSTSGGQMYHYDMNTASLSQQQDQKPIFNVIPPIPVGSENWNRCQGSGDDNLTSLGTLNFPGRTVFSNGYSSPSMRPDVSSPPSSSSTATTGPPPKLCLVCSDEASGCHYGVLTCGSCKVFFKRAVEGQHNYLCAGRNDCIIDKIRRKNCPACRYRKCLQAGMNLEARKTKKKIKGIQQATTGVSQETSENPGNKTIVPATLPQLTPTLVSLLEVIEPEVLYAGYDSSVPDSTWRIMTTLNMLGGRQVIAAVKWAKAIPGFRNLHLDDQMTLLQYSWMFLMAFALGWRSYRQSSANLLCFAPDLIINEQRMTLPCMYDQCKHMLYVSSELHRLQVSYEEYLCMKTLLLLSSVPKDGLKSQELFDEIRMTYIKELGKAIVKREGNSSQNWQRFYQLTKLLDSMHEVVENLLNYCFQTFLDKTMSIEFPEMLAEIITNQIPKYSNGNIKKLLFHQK", "assay": "GR-GFP Redistribution (AID 450;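 active = compounds whose dose series gives a full or clear partial fitted curve of increased nuclear translocation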)", "conditions": "U2OS GR-GFP nuclear translocation, laser cytometry, 2 h"}, "[9]": {"molecular_target": "Mitogen-activated protein kinase 10 (Mus musculus) (UniProt Q61831)", "assay": "JNK3 AlphaScreen Assay (AID 530; active = well fitted curve in either direction with a large enough effect, not every such curve was filed as active)", "procedure,_shortened": "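Biotinylated GST-cJun(1-79) served as substrate for JNK3 in HepG2 lysates stimulated with IL-1beta and TNF-alpha. ATP was 10 uM final, pH 7.6. Ser73 phosphorylation was quantified by AlphaScreen (680 nm excitation).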"}, "[10]": {"molecular_target": "3',5'-cyclic-AMP phosphodiesterase 4B (Homo sapiens) (UniProt Q07343)", "sequence (Q07343 whole entry, looked up)": "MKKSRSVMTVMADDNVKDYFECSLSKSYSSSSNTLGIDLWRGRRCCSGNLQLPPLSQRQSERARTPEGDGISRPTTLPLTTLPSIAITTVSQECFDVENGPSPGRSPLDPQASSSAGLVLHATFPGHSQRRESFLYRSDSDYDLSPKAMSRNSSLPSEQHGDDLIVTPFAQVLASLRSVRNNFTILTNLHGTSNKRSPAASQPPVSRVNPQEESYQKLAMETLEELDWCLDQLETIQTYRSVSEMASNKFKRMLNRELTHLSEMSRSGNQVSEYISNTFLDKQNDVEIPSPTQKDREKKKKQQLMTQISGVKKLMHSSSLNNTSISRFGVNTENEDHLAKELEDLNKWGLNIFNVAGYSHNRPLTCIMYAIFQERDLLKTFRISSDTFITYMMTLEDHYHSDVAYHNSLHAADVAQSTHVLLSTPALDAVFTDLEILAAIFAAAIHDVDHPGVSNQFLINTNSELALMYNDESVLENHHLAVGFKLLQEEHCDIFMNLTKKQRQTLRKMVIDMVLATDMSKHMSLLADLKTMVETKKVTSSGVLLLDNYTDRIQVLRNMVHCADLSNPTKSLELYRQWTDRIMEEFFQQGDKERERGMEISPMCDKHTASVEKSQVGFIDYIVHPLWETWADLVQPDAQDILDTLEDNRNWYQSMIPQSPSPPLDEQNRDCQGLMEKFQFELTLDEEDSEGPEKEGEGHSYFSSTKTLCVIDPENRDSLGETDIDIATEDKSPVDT", "assay": "qHTS Assay for Inhibitors of PDE-IV (AID 607; active = well fitted activation curve with a large enough effect in the main read-out, with a control signal flat, not every such curve was filed as active)", "procedure,_shortened": "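Cell-based read-out of cAMP via a modified cyclic nucleotide-gated channel and membrane potential dye (535/590 nm) in HEK293 cells expressing PDE4 endogenously. Compounds tested up to 22.9 uM final; 100 uM RO 20-1724 reference.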"}, "[11]": {"molecular_target": "DNA dC->dU-editing enzyme APOBEC-3G (Homo sapiens) (UniProt Q9HC16)", "sequence (Q9HC16 whole entry, looked up)": "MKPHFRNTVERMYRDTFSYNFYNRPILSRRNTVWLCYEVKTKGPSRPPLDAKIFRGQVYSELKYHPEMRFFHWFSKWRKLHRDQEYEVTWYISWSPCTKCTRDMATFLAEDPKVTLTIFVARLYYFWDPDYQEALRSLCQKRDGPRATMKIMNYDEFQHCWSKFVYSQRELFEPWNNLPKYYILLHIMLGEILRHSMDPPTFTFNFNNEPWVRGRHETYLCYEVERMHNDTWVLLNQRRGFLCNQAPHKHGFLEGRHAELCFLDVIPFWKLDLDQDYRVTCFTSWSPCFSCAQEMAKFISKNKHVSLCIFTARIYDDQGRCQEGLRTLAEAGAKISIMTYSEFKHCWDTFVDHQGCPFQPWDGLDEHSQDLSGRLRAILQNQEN", "assay": "qHTS for inhibitors of Vif-A3G interactions: Validation (AID 588379)", "procedure,_shortened": "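Yellow fluorescence (Ex 488, Em 500-530) of Vif-coexpressing HeLa A3G-eYFP cells, scanned by Acumen cytometer, reports blocked A3G degradation. Cells plated at 700/well overnight at 37 deg C before compound addition, then a further overnight compound incubation at 37 deg C.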"}, "[12]": {"assay": "HepG2 cells viability qHTS for Zika virus inhibitors (AID 1347168)", "procedure,_shortened": "as §1"}, "[13]": {"assay": "Primary qHTS for small molecule stabilizers of the endoplasmic reticulum resident proteome: Secreted ER Calcium Modulated Protein (SERCaMP) assay (AID 1508630)", "procedure,_shortened": "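The SH-SY5Y reporter protocol was run at 3 concentrations up to 38.3 uM (primary) or 11 concentrations (follow-up): 16 h compound, 100 nM thapsigargin for 4 h, then extracellular luciferase luminescence.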"}, "[14]": {"test_system": "Zika virus NS2B-NS3 protease", "assay": "Primary screen GU AMC qHTS for Zika virus inhibitors (AID 1347154)", "procedure,_shortened": "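Unlinked Zika NS2B hydrophilic domain/NS3 protease domain noncovalent complex (25 nM final) in 10 mM Tris-HCl pH 8.0, 0.01% Tween 20, with AMC peptide substrate. Fluorescence (ex 340, em 450 nm) change over 15 min, room temperature; percent inhibition fitted to 4-parameter Hill equation.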"}}, "note": "Records with an inconclusive call do not appear. A call without a number means that no potency is given here. Calls of active or inactive are those of the source. Unless noted, calls come from the whole dose curve; as a rule, active = well fitted curve in the direction sought with a large enough effect; inconclusive = small, poorly fitted or top-dose-only effect, or another doubt; inactive = no such curve, though single readings can be large; an effect the other way counts as inactive or inconclusive.", "data": [{"smiles": "CCCCCCCCc1ccc(CCC(N)(CO)CO)cc1", "values": [{"measurement": "Potency", "setting": "[1]", "value": "inactive"}, {"measurement": "Potency", "setting": "[2]", "value": "inactive"}]}, {"smiles": "COc1ccc(Cn2ccc3ccc(C(=O)NO)cc32)cc1", "values": [{"measurement": "Potency", "setting": "[2]", "value": "inactive"}]}, {"smiles": "NC(=O)c1nnn(Cc2cc(Cl)c(C(=O)c3ccc(Cl)cc3)c(Cl)c2)c1N", "values": [{"measurement": "Potency", "setting": "[1]", "value": "inactive"}, {"measurement": "Potency", "setting": "[2]", "value": "inactive"}]}, {"smiles": "CC1(C)CC(=O)c2c(C(F)(F)F)nn(-c3ccc(C(N)=O)c(NC4CCC(OC(=O)CN)CC4)c3)c2C1", "note": "(centres undefined)", "values": [{"measurement": "Potency", "setting": "[1]", "value": "0.769 µM (active)"}, {"measurement": "Potency", "setting": "[2]", "value": "0.611 µM (active)"}]}, {"smiles": "C=CC(=O)N1CCC[C@@H](n2nc(-c3ccc(Oc4ccccc4)cc3)c3c(N)ncnc32)C1", "values": [{"measurement": "Potency", "setting": "[1]", "value": "21.7 µM (active)"}]}, {"smiles": "CCC[C@H](N[C@@H](C)C(=O)N1[C@@H]2CCCC[C@H]2C[C@H]1C(=O)O)C(=O)OCC", "values": [{"measurement": "Potency", "setting": "[1]", "value": "inactive"}]}, {"smiles": "COc1ccc(CCOC2OC(CO)C(OC(=O)/C=C/c3ccc(O)c(OC)c3)C(O[C@H]3O[C@@H](C)[C@H](O)[C@@H](O)[C@H]3O)C2O)cc1O", "note": "(some centres undefined)", "values": [{"measurement": "Potency", "setting": "[1]", "value": "inactive"}, {"measurement": "Potency", "setting": "[2]", "value": "inactive"}]}, {"smiles": "C[C@@]1(c2cc(-c3cncnc3)c(F)cc2F)CCSC(N)=N1", "values": [{"measurement": "Potency", "setting": "[1]", "value": "13.7 µM (active)"}]}, {"smiles": "C[C@@]12C=Cc3occc3[C@H]1CC[C@@]13C[C@@H](CC[C@H]12)[C@@](O)(CO)C3", "values": [{"measurement": "Potency", "setting": "[1]", "value": "inactive"}, {"measurement": "Potency", "setting": "[2]", "value": "inactive"}]}, {"smiles": "COc1ccc2cc1Oc1ccc(cc1)C[C@H]1c3cc(c(OC)cc3CCN1C)Oc1c(OC)c(OC)cc3c1[C@H](C2)N(C)CC3", "values": [{"measurement": "Potency", "setting": "[1]", "value": "inactive"}]}, {"smiles": "COC1CC2C=C(C)C=CC=CC(=O)NC(c3ccccc3)CC=CCCC(O)CC(=O)C2=C1O", "note": "(centres undefined)", "values": [{"measurement": "Potency", "setting": "[1]", "value": "inactive"}, {"measurement": "Potency", "setting": "[2]", "value": "inactive"}]}, {"smiles": "CC1(C)CNc2cc(NC(=O)c3cccnc3NCc3ccncc3)ccc21", "values": [{"measurement": "Potency", "setting": "[1]", "value": "34.3 µM (active)"}]}, {"smiles": "CC(=O)OC[C@@H]1O[C@@H](n2ccc(=O)[nH]c2=O)[C@H](OC(C)=O)[C@H]1OC(C)=O", "values": [{"measurement": "Potency", "setting": "[1]", "value": "4.85 µM (active)"}, {"measurement": "Potency", "setting": "[2]", "value": "7.69 µM (active)"}]}, {"smiles": "CC(=O)O[C@H]1[C@H]2O[C@]23[C@@H]2CC[C@]4(O)C[C@@H](O)CC[C@]4(C)C2CC[C@]3(C)[C@H]1c1ccc(=O)oc1", "note": "(some centres undefined)", "values": [{"measurement": "Potency", "setting": "[2]", "value": "0.316 µM (active)"}]}, {"smiles": "COC1C(O)C(C)O[C@@H](OC2CC[C@@]3(C)C4CC[C@]5(C)C(C6=CC(=O)OC6)CC[C@@]5(O)C4CC[C@@H]3C2)C1O", "note": "(some centres undefined)", "values": [{"measurement": "activity change, negative = inhibition", "setting": "[3]; at 57.5 µM (top of the series)", "value": "8.72% (inactive)"}, {"measurement": "max response", "setting": "[3]; measured here: cell count channel max response", "value": 8.32, "unit": "%"}, {"measurement": "max response", "setting": "[3]; measured here: lipid channel max response", "value": 14.8, "unit": "%"}, {"measurement": "Potency", "setting": "[4]", "value": "inactive"}, {"measurement": "Potency", "setting": "Furin (Homo sapiens)", "value": "inactive"}, {"measurement": "Potency", "setting": "[5]", "value": "inactive"}, {"measurement": "Potency", "setting": "[6]", "value": "0.0658 µM (active)"}]}, {"smiles": "CN(C(=O)Cc1ccc(Cl)c(Cl)c1)[C@@H](CN1CCCC1)c1cccc(OCC(=O)O)c1", "values": [{"measurement": "Potency", "setting": "[7]", "value": "inactive"}, {"measurement": "Potency", "setting": "[8]", "value": "> 46 µM (inactive)"}, {"measurement": "outcome", "setting": "[9]", "value": "inactive"}, {"measurement": "Potency", "setting": "[10]", "value": "inactive"}, {"measurement": "Potency", "setting": "[11]", "value": "inactive"}, {"measurement": "Potency", "setting": "Furin (Homo sapiens)", "value": "inactive"}, {"measurement": "Potency", "setting": "[5]", "value": "inactive"}, {"measurement": "Potency", "setting": "[12]", "value": "inactive"}, {"measurement": "Potency", "setting": "[6]", "value": "inactive"}, {"measurement": "Potency", "setting": "[13]", "value": "inactive"}]}, {"smiles": "CNc1ccc2oc(C[C@@H]3OC4(CC[C@@H]3C)O[C@H]([C@@H](C)C(=O)c3ccc[nH]3)[C@H](C)C[C@H]4C)nc2c1C(=O)O", "note": "(some centres undefined)", "values": [{"measurement": "Potency", "setting": "Furin (Homo sapiens)", "value": "21.5 µM (active)"}, {"measurement": "Potency", "setting": "[12]", "value": "26.2 µM (active)"}, {"measurement": "Potency", "setting": "[13]", "value": "inactive"}]}, {"smiles": "COc1cc2c(cc1OCC1CCCC1)N([S+](=O)([O-])c1ccc(Oc3ccccc3)cc1)CC21CCN(CC(=O)O)CC1", "values": [{"measurement": "Potency", "setting": "Furin (Homo sapiens)", "value": "inactive"}]}, {"smiles": "O=C1CC2OCC=C3CN4CCC56c7ccccc7N1C5C2C3CC46", "note": "(centres undefined)", "values": [{"measurement": "Potency", "setting": "[14]", "value": "inactive"}]}, {"smiles": "C[C@H]1O[C@@H](O[C@H]2[C@@H](O)C[C@H](O[C@H]3[C@@H](O)C[C@H](O[C@H]4CC[C@]5(C)C6CC[C@]7(C)[C@@H](C8=CC(=O)OC8)CC[C@]7(O)C6CC[C@@H]5C4)O[C@@H]3C)O[C@@H]2C)C[C@H](O)[C@@H]1O", "note": "(some centres undefined)", "values": [{"measurement": "Potency", "setting": "Furin (Homo sapiens)", "value": "inactive"}, {"measurement": "Potency", "setting": "[14]", "value": "inactive"}, {"measurement": "Potency", "setting": "[5]", "value": "inactive"}, {"measurement": "Potency", "setting": "[12]", "value": "inactive"}, {"measurement": "Potency", "setting": "[6]", "value": "0.147 µM (active)"}, {"measurement": "Potency", "setting": "[13]", "value": "inactive"}]}]}
